Inconclusive results are not listed. Active and inactive are the calls of the source. Unless noted, calls come from the whole dose curve; as a rule, active = well fitted curve in the direction sought with a large enough effect; inconclusive = small, poorly fitted or top-dose-only effect, or another doubt; inactive = no such curve, though single readings can be large; an effect the other way counts as inactive or inconclusive. A value given as a limit tells only on which side of the number the result lay.

The record followed here is PubChem BioAssay (NCATS).

In assay [1] the target is Lysosomal acid glucosylceramidase (Homo sapiens) (UniProt P04062). Kind of assay: Glucocerebrosidase-p2 (AID 348; in the data active = potency below about 10 µM; note: potency is the fitted concentration of half-maximal effect). The settings on record: purified GBA, blue fluorogenic substrate, 40 min. In a few lines: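 Normal human glucocerebrosidase (0.2 nM) with blue fluorogenic substrate (80 uM final) in citrate/phosphate pH 5.9 with 10mM sodium taurocholate, 0.01% tween-20; 40 min RT, NaOH/glycine stop; fluorescence Ex 365/Em 440; AC50 from a titration from 0.6 nM upwards.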

Assay [2] can be described thus: AP1 Signaling Pathway (AID 357; active = well fitted curve in either direction with a large enough effect, not every such curve was filed as active;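 note: ME-180 reporter cells stimulated with EGF at its EC50 level; % is set by controls: 0 for no effect and ±100 for the full control effect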). The settings on record: ME-180 AP-1-bla reporter, EGF-induced, beta-lactamase ratio, 5 h; at 7.69 µM (top of the series) unless noted. Summed up: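 AP-1-bla ME-180 cells, Opti-MEM + 0.5% dialyzed FBS, plated overnight 37 °C. Cpd titration + EC50 EGF, 5 h 37 °C. CCF4 2.5 h RT; ex 405, em 460/530 ratio → %activity, AC50.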
Assay [3] in a line: NFAT Signaling Pathway (AID 444; active = well fitted curve in either direction with a large enough effect, not every such curve was filed as active;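 note: carbachol stimulus at about its EC50 of 1 µM final; % is set by controls: 0 for no effect and ±100 for the full control effect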). The settings on record: Jurkat NFAT-bla M1, carbachol, beta-lactamase ratio, 5 h; at 7.69 µM (top of the series) unless noted. Summed up:
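Jurkat cells carrying an NFAT-driven β-lactamase reporter and co-transfected muscarinic M1 receptor were treated with compound plus carbachol (1 uM final, an EC50 level) for 5 h at 37 °C. CCF4 loading followed for 1 h at RT; 460/530 nm ratio gave %activity.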

Assay [4] is described as follows: Stat Signaling Pathway (AID 446; active = well fitted curve in either direction with a large enough effect, not every such curve was filed as active;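 note: ME-180 cervical cancer cells given 40 pM IL-6 alongside compound; SIE-controlled beta-lactamase reporter measured as 460/530 nm FRET emission ratio; % is set by controls: 0 for no effect and ±100 for the full control effect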). The settings on record: ME-180 SIE beta-lactamase reporter, IL-6 stimulated, 5 h; at 7.69 µM (top of the series) unless noted. In a few lines: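 Overnight-plated ME-180 cells bearing a STAT Inducible Element beta-lactamase reporter; 5 h co-exposure to compound and 40 pM IL-6; values normalized to 300 pM IL-6 and 125 nM JAK inhibitor controls.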

Assay [5] addresses Glucocorticoid receptor (Homo sapiens) (UniProt P04150). As to the kind of experiment: GR-GFP Redistribution (AID 450;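 active = compounds whose dose series gives a full or clear partial fitted curve of increased nuclear translocation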; note: potency is the fitted concentration of half-maximal effect). The settings on record: U2OS GR-GFP nuclear translocation, laser cytometry, 2 h.
Assay [6] shares this target. Kind of assay: GR-EFC Redistribution (AID 451; calls by dose curve; note: potency is the fitted concentration of half-maximal effect). As to conditions: CHO-K1 GR-EFC translocation, beta-gal luminescence, 2 h. In a few lines:
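CHO-K1 cells stably expressing nuclear-localized β-gal enzyme acceptor and GR fused C-terminally to the enzyme donor fragment; ligand-driven nuclear translocation restores β-gal by complementation. Compounds titrated up to 46 uM final, 2 h at 37 °C; luminescence read.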

Assay [7] concerns the target Mitogen-activated protein kinase 10 (Mus musculus) (UniProt Q61831). As to the kind of experiment: JNK3 AlphaScreen Assay (AID 530; active = well fitted curve in either direction with a large enough effect, not every such curve was filed as active;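 note: kinase came from lysate of stimulated human HepG2 cells; % is set by controls: 0 for no effect and ±100 for the full control effect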). As to conditions: JNK3 lysate, c-Jun phosphorylation; series mostly up to 57.1 µM. Summed up: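 Biotinylated GST-cJun(1-79) served as substrate for JNK3 in HepG2 lysates stimulated with IL-1beta and TNF-alpha. ATP was 10 uM final, pH 7.6. Ser73 phosphorylation was quantified by AlphaScreen (680 nm excitation).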
In general terms: Bead proximity is the source of the signal in Alpha formats.

In assay [8] the target is 3',5'-cyclic-AMP phosphodiesterase 4B (Homo sapiens) (UniProt Q07343). As to the kind of experiment: qHTS Assay for Inhibitors of PDE-IV (AID 607; active = well fitted activation curve with a large enough effect in the main read-out, with a control signal flat, not every such curve was filed as active; note: % of control where 0% means no effect). The settings on record: HEK293 ACTOne CNG channel cells, membrane potential fluorescence; series mostly up to 22.9 µM. In a few lines: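 Live HEK293 cells with a modified cyclic nucleotide-gated (CNG) channel report intracellular cAMP via membrane-potential dye fluorescence (ex 535/em 590 nm). Endogenous PDE-IV was targeted. Compounds were tested at up to 22.9 uM final; RO 20-1724 100 uM served as control.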

Assay [9] in a line: qHTS Assay for Lipid Storage Modulators (AID 1519; calls by dose curve). The settings on record: Drosophila S3 cells, BODIPY lipid droplet/cell ratio, laser cytometry, cells loaded with oleic acid; for activity change, negative = inhibition: at 57.5 µM (top of the series). In a few lines:
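Cells seeded at 5,000 per well were treated with compounds over a concentration series and loaded with oleic acid (400 uM, as added). Lipid droplet fluorescence (488 nm excitation, 500-530 nm channel) was read by laser-scanning cytometry and normalized to 20 uM Triacsin C.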

For assay [10], the target named is Dual specificity protein kinase CLK4 (Homo sapiens) (UniProt Q9HAZ1). Kind of assay: qHTS Assay for Inhibitors of CDC-like Kinase 4 (Kinase-Glo Assay) (AID 1770). Note: nearly all actives have a fitted effect of over 65% in size. Note: potency is the fitted concentration of half-maximal effect. As to conditions: recombinant Clk4, Kinase-Glo ATP depletion luminescence; series mostly up to 66.7 µM. In a few lines:
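Inhibition was judged from remaining ATP, measured by Ultra-Glo luciferase bioluminescence after Clk4 (25 nM) had acted on RS peptide at 1 uM ATP for 4.5 hours, room temperature.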

For assay [11] the target is unchanged. As to the kind of experiment: qHTS Assay for Inhibitors of CDC-like Kinase 4 (ADP-FP Assay) (AID 1795). Note: nearly all actives have a fitted effect of over 60% in size. Note: potency is the fitted concentration of half-maximal effect. The settings on record: Transcreener ADP fluorescence polarization; series mostly up to 50 µM. In a few lines:
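Inhibition of ADP formation by 6.25 nM Clk4 is measured using 1 uM ATP and 100 uM RS repeat peptide over one hour. Produced ADP displaces a fluorescent tracer from antibody, lowering polarization.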

Assay [12] addresses Ubiquitin carboxyl-terminal hydrolase 1 (Homo sapiens) (UniProt O94782). Kind of assay: Inhibitors of USP1/UAF1: Pilot qHTS (AID 504865).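 Note: rhodamine fluorescence freed from ubiquitin-rhodamine substrate followed over time; top concentration of the series differs between compounds; % is set by controls: 0 for no effect and ±100 for the full control effect; nearly all actives have a fitted effect of over 35% in size.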 As to conditions: purified USP1/UAF1, Ub-rhodamine cleavage fluorescence; series mostly up to 54.9 µM. Summed up:
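Kinetic fluorescence assay: 1nM USP1/UAF1, 15 min compound preincubation, then 150nM Ub-Rho; 480/540 nm.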

Assay [13] is described as follows: Primary qHTS for small molecule stabilizers of the endoplasmic reticulum resident proteome: Secreted ER Calcium Modulated Protein (SERCaMP) assay (AID 1508630). Note: % is set by controls: 0 for no effect and ±100 for the full control effect. As to conditions: SH-SY5Y GLuc-SERCaMP (Gaussia luciferase released on ER calcium loss) secretion, thapsigargin, luminescence; series mostly up to 38.4 µM. Summed up: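 The SH-SY5Y reporter protocol was run at 3 concentrations up to 38.3 uM (primary) or 11 concentrations (follow-up): 16 h compound, 100 nM thapsigargin for 4 h, then extracellular luciferase luminescence.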

In assay [14] the target is Cytochrome P450 1A2 (Homo sapiens) (UniProt P05177). As to the kind of experiment: p450-cyp1a2 (AID 410; calls by dose curve; note: potency is the fitted concentration of half-maximal effect). As to conditions: recombinant CYP1A2, luciferin-ME demethylation, luminescence; series mostly up to 57 µM. Summed up: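 Read-out is luminescence from luciferin produced by CYP1A2 demethylation of Luciferin-ME (100uM, at Km). Detection reagent stopped the 60 min NADPH-dependent reaction; signals were normalized to 57 uM furafylline.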

The nature of assay [15]: qHTS Assay for Identification of Small Molecule Agonists for Hypoxia Response Element Signaling Pathway (AID 914; active = well fitted activation curve with a large enough effect in the signal ratio, with a control signal flat, not every such curve was filed as active; the % refers to the signal ratio; note: potency is the fitted concentration of half-maximal effect). As to conditions: ME-180 (cervical carcinoma) HRE-bla reporter, beta-lactamase ratio, CoCl2, 17 h; activation: stronger effect = higher value. In a few lines:
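Positive modulation of EC50 CoCl2-induced hypoxia response element signaling is measured in ME-180 cells with a beta-lactamase reporter. Compounds are titrated, incubation runs 17 hours, and %Activity derives from the blue/green ratio.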

The target in assay [16] is Dual specificity protein kinase CLK4 (Homo sapiens) (UniProt Q9HAZ1). Kind of assay: qHTS Assay for Inhibitors of CDC-like Kinase 4 (ADP-Glo Assay) (AID 1771). Note: % is set by controls: 0 for no effect and ±100 for the full control effect; nearly all actives have a fitted effect of over 70% in size. The settings on record: recombinant CLK4, ADP-Glo luminescence; series mostly up to 80 µM. In a few lines: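 In this ADP-Glo format, 1 uM ATP and 100 uM RS peptide served as substrates for 25 nM Clk4 in Mg2+/EGTA/DTT/Triton buffer; reactions ran 1 hr at room temperature before luminescent ADP quantification.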
For orientation: In qHTS, concentration-response curves come from the screen itself.

Assay [17] deals with Cytochrome P450 3A4 (Homo sapiens) (UniProt P08684). Kind of assay: qHTS Assay for Inhibitors and Substrates of Cytochrome P450 3A4 (AID 884). Note: potency is the fitted concentration of half-maximal effect; nearly all actives have a fitted effect of over 50% in size. The settings on record: recombinant CYP3A4, Luciferin-PPXE luminescence; series mostly up to 57.1 µM. Summed up:
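Luminescent readout of luciferin produced by CYP3A4 (20 nM) dealkylation of Luciferin-PPXE, 25 uM (its KM). NADPH-driven reaction ran 60 min at RT after 10 min compound preincubation; data scaled to 57 uM ketoconazole as 100% inhibition.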

Assay [18] has the same target. Kind of assay: qHTS Assay for Activators of Cytochrome P450 3A4 (AID 885). Note: nearly all actives have a fitted effect of over 65% in size. As to conditions: recombinant CYP3A4, Luciferin-PPXE luminescence, 60 min; series mostly up to 57.1 µM. In a few lines: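 Using 20nM recombinant human CYP3A4 in potassium phosphate (200mM), substrate Luciferin-PPXE at 25uM, luminescent luciferin detection followed a 60-min RT NADPH reaction; data scaled to 57 uM ketoconazole.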

Setting [19] is: measured here: cell count channel max response.
[20] abbreviates: measured here: lipid channel max response.

Chain of Dual specificity protein kinase CLK4 (Homo sapiens) (Q9HAZ1 whole entry, looked up): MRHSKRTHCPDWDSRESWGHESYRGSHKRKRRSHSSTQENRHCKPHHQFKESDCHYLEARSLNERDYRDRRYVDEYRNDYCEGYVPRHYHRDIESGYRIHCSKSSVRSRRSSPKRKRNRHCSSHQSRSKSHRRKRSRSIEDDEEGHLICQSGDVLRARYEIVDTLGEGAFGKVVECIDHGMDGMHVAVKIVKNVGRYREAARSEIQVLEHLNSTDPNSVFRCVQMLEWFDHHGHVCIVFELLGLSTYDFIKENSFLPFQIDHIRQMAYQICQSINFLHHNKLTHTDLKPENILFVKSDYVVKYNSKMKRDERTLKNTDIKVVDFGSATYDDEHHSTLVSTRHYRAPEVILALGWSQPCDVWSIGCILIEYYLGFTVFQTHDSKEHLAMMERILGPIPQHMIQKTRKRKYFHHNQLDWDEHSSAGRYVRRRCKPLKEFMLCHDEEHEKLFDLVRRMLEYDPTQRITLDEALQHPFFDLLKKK
Chain of Cytochrome P450 1A2 (Homo sapiens) (P05177 whole entry, looked up): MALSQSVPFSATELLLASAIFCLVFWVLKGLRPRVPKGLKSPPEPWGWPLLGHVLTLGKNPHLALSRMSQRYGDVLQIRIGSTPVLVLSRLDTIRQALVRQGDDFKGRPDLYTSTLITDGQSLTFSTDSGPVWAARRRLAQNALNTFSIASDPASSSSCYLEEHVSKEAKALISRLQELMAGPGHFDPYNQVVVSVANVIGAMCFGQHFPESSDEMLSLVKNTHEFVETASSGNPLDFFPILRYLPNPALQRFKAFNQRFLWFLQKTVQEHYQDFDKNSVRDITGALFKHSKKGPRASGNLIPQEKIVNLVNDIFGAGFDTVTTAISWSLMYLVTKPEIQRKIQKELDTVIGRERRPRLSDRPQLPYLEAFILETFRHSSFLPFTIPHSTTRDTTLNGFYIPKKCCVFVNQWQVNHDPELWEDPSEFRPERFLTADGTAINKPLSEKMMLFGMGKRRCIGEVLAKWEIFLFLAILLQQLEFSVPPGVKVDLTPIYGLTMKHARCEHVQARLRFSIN
Chain of Glucocorticoid receptor (Homo sapiens) (P04150 whole entry, looked up): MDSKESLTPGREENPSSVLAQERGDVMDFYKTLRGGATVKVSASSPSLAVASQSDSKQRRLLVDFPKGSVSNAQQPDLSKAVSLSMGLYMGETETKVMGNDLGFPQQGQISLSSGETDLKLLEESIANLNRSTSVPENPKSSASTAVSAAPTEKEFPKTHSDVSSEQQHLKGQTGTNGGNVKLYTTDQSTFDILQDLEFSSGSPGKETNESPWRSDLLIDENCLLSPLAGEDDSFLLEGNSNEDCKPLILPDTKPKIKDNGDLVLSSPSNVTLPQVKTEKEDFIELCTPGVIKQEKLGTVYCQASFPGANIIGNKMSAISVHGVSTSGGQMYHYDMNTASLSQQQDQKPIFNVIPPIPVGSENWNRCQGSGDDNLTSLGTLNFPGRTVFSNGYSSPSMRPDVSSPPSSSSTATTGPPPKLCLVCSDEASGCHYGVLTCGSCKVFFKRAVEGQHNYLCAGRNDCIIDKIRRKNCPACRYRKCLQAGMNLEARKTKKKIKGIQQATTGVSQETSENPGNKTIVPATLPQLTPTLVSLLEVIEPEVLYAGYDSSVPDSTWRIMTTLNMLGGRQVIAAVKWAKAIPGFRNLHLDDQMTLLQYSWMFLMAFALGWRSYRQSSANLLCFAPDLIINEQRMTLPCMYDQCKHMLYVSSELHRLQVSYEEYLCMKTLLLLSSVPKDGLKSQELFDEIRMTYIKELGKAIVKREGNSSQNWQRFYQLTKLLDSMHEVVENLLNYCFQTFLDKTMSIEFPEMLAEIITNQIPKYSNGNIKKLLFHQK
Chain of Lysosomal acid glucosylceramidase (Homo sapiens) (P04062 whole entry, looked up): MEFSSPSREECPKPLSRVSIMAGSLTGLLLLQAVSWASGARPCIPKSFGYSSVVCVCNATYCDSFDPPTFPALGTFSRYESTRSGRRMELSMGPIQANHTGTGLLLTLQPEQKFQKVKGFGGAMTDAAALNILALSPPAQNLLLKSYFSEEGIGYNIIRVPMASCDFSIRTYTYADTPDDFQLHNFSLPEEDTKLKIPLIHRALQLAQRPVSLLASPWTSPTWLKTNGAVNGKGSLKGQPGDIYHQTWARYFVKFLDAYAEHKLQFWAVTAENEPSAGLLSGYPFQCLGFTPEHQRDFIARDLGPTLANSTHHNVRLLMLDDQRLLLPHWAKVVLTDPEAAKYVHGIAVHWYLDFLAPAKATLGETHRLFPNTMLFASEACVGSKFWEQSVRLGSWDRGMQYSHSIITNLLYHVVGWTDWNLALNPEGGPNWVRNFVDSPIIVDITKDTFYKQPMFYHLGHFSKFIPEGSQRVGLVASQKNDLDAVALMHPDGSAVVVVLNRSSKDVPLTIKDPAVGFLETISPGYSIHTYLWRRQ
Chain of 3',5'-cyclic-AMP phosphodiesterase 4B (Homo sapiens) (Q07343 whole entry, looked up): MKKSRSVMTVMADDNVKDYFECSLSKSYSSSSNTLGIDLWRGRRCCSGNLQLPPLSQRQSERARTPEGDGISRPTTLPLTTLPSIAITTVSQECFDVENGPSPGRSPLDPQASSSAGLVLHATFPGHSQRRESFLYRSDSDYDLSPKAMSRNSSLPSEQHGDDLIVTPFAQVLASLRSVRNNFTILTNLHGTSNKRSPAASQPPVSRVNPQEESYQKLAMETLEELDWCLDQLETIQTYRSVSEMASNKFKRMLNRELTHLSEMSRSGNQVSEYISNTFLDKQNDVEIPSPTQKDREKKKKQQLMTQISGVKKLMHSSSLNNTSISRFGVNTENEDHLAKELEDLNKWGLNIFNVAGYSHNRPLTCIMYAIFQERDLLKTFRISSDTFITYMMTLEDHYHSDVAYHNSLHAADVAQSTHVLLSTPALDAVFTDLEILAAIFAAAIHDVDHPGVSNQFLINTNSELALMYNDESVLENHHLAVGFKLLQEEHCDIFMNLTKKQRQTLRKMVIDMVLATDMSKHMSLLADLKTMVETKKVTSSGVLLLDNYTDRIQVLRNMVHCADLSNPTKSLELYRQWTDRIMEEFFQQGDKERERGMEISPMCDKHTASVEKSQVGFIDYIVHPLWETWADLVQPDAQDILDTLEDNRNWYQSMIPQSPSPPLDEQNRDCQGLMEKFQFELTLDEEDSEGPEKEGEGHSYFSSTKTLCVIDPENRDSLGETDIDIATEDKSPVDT
Chain of Cytochrome P450 3A4 (Homo sapiens) (P08684 whole entry, looked up): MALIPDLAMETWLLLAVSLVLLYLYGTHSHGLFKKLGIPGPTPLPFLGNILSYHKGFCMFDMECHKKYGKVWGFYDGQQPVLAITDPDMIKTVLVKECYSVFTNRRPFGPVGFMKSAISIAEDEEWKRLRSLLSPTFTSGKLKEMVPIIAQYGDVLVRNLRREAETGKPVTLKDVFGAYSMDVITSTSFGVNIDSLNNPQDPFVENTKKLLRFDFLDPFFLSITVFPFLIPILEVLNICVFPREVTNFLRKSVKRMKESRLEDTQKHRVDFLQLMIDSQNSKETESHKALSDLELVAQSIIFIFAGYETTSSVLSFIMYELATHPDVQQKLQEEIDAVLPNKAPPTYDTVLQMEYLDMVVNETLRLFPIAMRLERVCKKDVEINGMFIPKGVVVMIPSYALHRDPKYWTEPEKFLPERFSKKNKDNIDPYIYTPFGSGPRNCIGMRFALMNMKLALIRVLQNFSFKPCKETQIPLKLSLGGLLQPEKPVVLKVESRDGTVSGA
Chain of Ubiquitin carboxyl-terminal hydrolase 1 (Homo sapiens) (O94782 whole entry, looked up): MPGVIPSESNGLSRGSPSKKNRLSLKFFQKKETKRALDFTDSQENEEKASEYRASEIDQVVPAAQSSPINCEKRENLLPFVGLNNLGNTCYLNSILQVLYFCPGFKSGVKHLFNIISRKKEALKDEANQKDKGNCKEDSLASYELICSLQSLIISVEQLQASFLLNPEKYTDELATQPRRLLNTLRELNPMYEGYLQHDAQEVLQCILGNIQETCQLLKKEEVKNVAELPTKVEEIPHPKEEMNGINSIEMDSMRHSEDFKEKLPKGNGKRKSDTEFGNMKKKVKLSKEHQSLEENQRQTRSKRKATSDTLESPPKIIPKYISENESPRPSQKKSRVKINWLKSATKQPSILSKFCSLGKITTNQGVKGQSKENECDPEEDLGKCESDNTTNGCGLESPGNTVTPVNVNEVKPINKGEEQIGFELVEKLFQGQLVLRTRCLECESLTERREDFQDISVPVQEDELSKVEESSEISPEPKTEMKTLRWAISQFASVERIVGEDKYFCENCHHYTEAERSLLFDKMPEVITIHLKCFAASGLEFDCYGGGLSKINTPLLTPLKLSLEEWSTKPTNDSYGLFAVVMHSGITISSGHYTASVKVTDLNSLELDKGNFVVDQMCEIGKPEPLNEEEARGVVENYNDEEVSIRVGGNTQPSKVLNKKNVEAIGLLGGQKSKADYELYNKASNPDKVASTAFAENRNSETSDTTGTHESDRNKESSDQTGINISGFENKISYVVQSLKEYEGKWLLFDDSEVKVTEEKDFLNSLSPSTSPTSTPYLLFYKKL

As to `COCCn1c(=O)c(-c2cn(C)c3ccccc23)nc2cnc(N3CCOCC3)nc21`, the Potency was > 11.4 µM (inactive) in assay [1], > 9.22 µM (inactive) in assay [5] and > 46 µM (inactive) in [6]. Further, the activity change, negative = inhibition was -12.3% (inactive) in assay [2], 5.44% (inactive) in assay [3] and 4.05% (inactive) in assay [9]. Further, in assay [4], the activity, negative = inhibition was -11.9% (inactive). The result in assay [7] was inactive. For the same compound, the Potency result in assay [8], in assay [10], in [11], in assay [12] and in assay [13] was “inactive” each time. In addition, the max response in [9] (setting [19]) is 6.29%; in assay [9] (setting [20]) it was 8.52%.
Regarding `N#CCCn1c(=O)c(-c2ccc(Cl)cc2)nc2cnc(Oc3ccccc3)nc21`, the Potency was > 11.4 µM (inactive) in assay [1], 0.501 µM (active) in assay [14], > 9.22 µM (inactive) in assay [5] and > 46 µM (inactive) in assay [6]. Moreover, the activity change, negative = inhibition in assay [2] is -26.3% (inactive); in assay [3] it was -9.95% (inactive); in [9], 4.78% (inactive). In addition, the activity, negative = inhibition in assay [4] is -6.74% (inactive). For the same compound, the outcome in assay [7] was inactive. The Potency result in [8], in assay [10], in assay [11] and in assay [13] was “inactive” each time. The max response was 19.6% in assay [9] (setting [19]) and 24.2% in assay [9] (setting [20]).
Turning to `COc1ccc(-n2c(=O)c(-c3ccc(F)cc3)nc3cnc(N4CCOCC4)nc32)cc1`, the Potency in assay [1] is > 11.4 µM (inactive); in assay [5] it was > 9.22 µM (inactive); in assay [6] it was > 46 µM (inactive); in [15] it was 3.16 µM (active). Besides, the activity change, negative = inhibition in [3] was 12.6% (inactive); in [9] it was 4.12% (inactive). Besides, the result in assay [7] was inactive. In addition, the Potency entry in [8], in [10], in [16], in assay [12] and in [13] was “inactive” in each case. Also, the max response was found to be 3.3% in assay [9] (setting [19]) and 4.35% in assay [9] (setting [20]).
Regarding `N#CCCn1c(=O)c(-c2ccc(F)cc2)nc2cnc(N3CCOCC3)nc21`, the activity change, negative = inhibition in assay [2] is -0.71% (inactive); in [3], 13.6% (inactive); in assay [9], 3.46% (inactive). Also, the activity, negative = inhibition in [4] is 10.6% (inactive). Also, the Potency is > 9.22 µM (inactive) in [5] and > 46 µM (inactive) in [6]. For the same compound, in assay [7], the compound was called inactive. Also, the Potency result in [8], in assay [10], in assay [16], in assay [12] and in assay [13] was “inactive” in each case. Besides, the max response is 20.8% in [9] (setting [19]) and 23% in [9] (setting [20]).
Regarding `CN1CCN(c2ncnc3ccc(-c4ccc5c(c4)OCO5)cc23)CC1`, the Potency in [1] was > 11.4 µM (inactive); in assay [14], 2.51 µM (active); in [6], > 46 µM (inactive); in assay [17], 7.94 µM (active); in [10], 0.282 µM (active); in assay [11], 0.158 µM (active). For the same compound, the activity change, negative = inhibition in [2] is -24.4% (inactive); in [3] it was -20.4% (inactive); in assay [9], 4.95% (inactive). Besides, in [4], the activity, negative = inhibition is 6.89% (inactive). For the same compound, in [7], the result was inactive. Also, the Potency entry in assay [8], in assay [18], in assay [12] and in [13] was “inactive” each time. In addition, the max response amounted to 4.86% in [9] (setting [19]) and 5.74% in assay [9] (setting [20]).
`Cn1c(=O)c(-c2ccccc2)nc2cncnc21`: the Potency in [1] was > 11.4 µM (inactive); in [14] it was 0.631 µM (active); in [5], > 9.22 µM (inactive); in assay [6], > 46 µM (inactive). For the same compound, the activity change, negative = inhibition was -7.79% (inactive) in assay [2], -9.84% (inactive) in [3] and 6.1% (inactive) in [9]. In [4], the activity, negative = inhibition was -4.68% (inactive). For the same compound, the result in assay [7] was inactive. Also, the Potency entry in assay [8], in assay [18], in assay [10], in assay [11], in [12] and in assay [13] was “inactive” in each case. Also, the max response was found to be 8.5% in assay [9] (setting [19]) and 16.6% in [9] (setting [20]).
